Results taken from PubChem BioAssay (Tox21).
A number with no mark means an inactive call. Records with an inconclusive call do not appear. Entries that show only a call come without a potency. Activity calls are given as the source filed them. Unless noted, calls come from the whole dose curve; as a rule, active = well fitted curve in the direction sought with a large enough effect in the repeat runs; inconclusive = weak or mixed curves; inactive = no such curve, though single readings can be large; an effect the other way counts as inactive or inconclusive.

Experiments:
[1] = A CellTox Green Cytotoxicity Assay to monitor cytotoxicity in HepG2 cells - 8 hour (AID 1224890); note: nearly all actives have a fitted effect of over 45% in size
In short: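 HepG2 cells were seeded together with the CellTox Green dye at 600 cells/well, left 5 h at 37 C/5% CO2, then given compounds in DMSO. Fluorescence from dye bound to dead-cell DNA was read repeatedly over 40 h of treatment at 37 C.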

[2] = qHTS assay to identify small molecule antagonists of the estrogen receptor alpha (ER-alpha) signaling pathway using the BG1 cell line in the presence of 0.1 nM 17-beta-estradiol - cell viability counter screen (AID 1259241); note: nearly all actives have a fitted effect of over 40% in size
In short: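 The cell line endogenously expresses full-length ER-alpha and carries four EREs driving luciferase. Cells are cultured 5 days hormone-free, treated 22 hr with compounds and 0.1 nM estradiol, then viability is read by fluorescence.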

[3] = qHTS assay to identify small molecule antagonists of the androgen receptor (AR) signaling pathway using the MDA cell line in the presence of 0.5 nM R1881 - cell viability counter screen (AID 1259242); note: nearly all actives have a fitted effect of over 45% in size
In short: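 MDA-kb2 cells (human breast carcinoma, stably carrying MMTV-luciferase reporter) were exposed to compounds with 0.5 nM R1881 (final) for 16 hr at 37C, 0% CO2; viability then read as live-cell protease fluorescence (CellTiter-Fluor, 30 min) in the same wells.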

[4] = biological target: Estrogen receptor (Homo sapiens) (UniProt P03372); assay: qHTS assay to identify small molecule antagonists of the estrogen receptor alpha (ER-alpha) signaling pathway using the BG1 cell line in the presence of 0.1 nM 17-beta-estradiol (AID 1259244); note: nearly all actives have a fitted effect of over 50% in size; note: potency is the fitted concentration of half-maximal effect
In short: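 VM7Luc4E2 cells (endogenous full-length ER-alpha, stable 4xERE-luciferase) were grown 5 days in phenol red-free medium with charcoal-stripped FBS, then exposed 22 h at 37C to compounds plus 0.1 nM (final) 17beta-estradiol; ONE-Glo luminescence read-out.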

[5] = qHTS assay to identify small molecule HDAC inhibitors (AID 1259364); note: nearly all actives have a fitted effect of over 45% in size; note: potency is the fitted concentration of half-maximal effect
In short: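 Wild-type HCT-116 cells were plated overnight, exposed to compounds for 2 h at 37 °C, then given HDAC-Glo class I/II luminogenic reagent for 30 min at room temperature before luminescence was read.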

[6] = qHTS assay to identify small molecule HDAC inhibitors - cell viability counter screen (AID 1259365); note: series mostly up to about 92 µM; nearly all actives have a fitted effect of over 50% in size
In short: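 Viability readout: CellTiter-Glo luminescence. Wild-type HCT-116 cells, 2hr compound treatment following overnight attachment at 37 C.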

[7] = qHTS assay to identify small molecule antagonists of the sonic hedgehog signaling (Shh) pathway - cell viability counter screen (AID 1259367); note: nearly all actives have a fitted effect of over 55% in size
In short: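 Seed 3T3 Gli1-Luc cells at 2,000 per well; incubate 4 hr; add compound in DMSO, then conditioned medium; incubate at 37C with 5% CO2; add CellTiter-Fluor after 23 hr; read fluorescence 1 hr later.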

[8] = qHTS assay to identify small molecule agonists of the sonic hedgehog signaling (Shh) pathway - cell viability counter screen (AID 1259366); note: nearly all actives have a fitted effect of over 50% in size
In short: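 Viability measured fluorometrically (CellTiter-Fluor, 1hr, 37C) in 3T3 Gli1-Luc reporter cells after 23hr compound exposure within a 24hr incubation at 37C/5% CO2.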

[9] = qHTS assay to identify small molecule phospholipidosis (PLD) inducers (AID 1259344; active = well fitted curve in the direction sought with a large enough effect; an effect the other way counts as inactive or inconclusive)
In short: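 Quantitative HTS in HepG2: compound plus LipidTOX Red dye for 24 h, paraformaldehyde fixation with Hoechst 33342, widefield high-content imaging; amiodarone as positive and DMSO as negative control.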

Chain of Estrogen receptor (Homo sapiens) (P03372 whole entry, looked up): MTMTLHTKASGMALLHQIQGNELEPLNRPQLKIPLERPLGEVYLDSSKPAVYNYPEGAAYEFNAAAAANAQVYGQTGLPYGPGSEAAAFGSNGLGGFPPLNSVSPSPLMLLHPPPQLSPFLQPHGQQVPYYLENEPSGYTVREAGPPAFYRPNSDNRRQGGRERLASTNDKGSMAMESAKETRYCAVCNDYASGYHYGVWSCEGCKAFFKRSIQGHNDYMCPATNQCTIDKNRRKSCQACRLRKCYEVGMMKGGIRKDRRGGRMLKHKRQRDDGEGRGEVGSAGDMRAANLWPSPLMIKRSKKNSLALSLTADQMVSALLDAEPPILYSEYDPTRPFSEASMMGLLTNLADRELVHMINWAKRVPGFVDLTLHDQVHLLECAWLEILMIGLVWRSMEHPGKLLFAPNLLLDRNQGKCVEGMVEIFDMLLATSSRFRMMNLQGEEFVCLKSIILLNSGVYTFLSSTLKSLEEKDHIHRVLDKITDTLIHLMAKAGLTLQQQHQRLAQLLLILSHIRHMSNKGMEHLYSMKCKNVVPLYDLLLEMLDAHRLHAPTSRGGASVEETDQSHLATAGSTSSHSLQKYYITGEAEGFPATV

CN1Cc2cc(C(=O)N3CCC(C4CCNCC4)CC3)ccc2N[C@@H](CC(=O)O)C1=O
Potency [1]: inactive
Potency [2]: inactive
Potency [3]: inactive
Potency [4]: inactive
Potency [5]: inactive
Potency [6]: inactive
Potency [7]: inactive

CSc1ccc(Oc2ccc(S(N)(=O)=O)cc2CN(C)C)cc1C
Potency [1]: inactive
Potency [2]: inactive
Potency [3]: inactive
Potency [4]: 68.6 µM (active)
Potency [5]: inactive
Potency [6]: inactive
Potency [7]: inactive

CC(C)(CCl)c1ccccc1
Potency [1]: inactive
Potency [2]: inactive
Potency [3]: inactive
Potency [4]: inactive
Potency [5]: inactive
Potency [6]: inactive
Potency [8]: inactive
Potency [7]: inactive

Cc1cc(OI)c(C(C)C)cc1-c1cc(C(C)C)c(OI)cc1C
Potency [1]: inactive
Potency [2]: inactive
Potency [3]: inactive
outcome [9]: inactive
Potency [5]: inactive
Potency [6]: inactive
Potency [8]: inactive
Potency [7]: inactive

O=C(Nc1ccccc1)Nc1ccccc1
Potency [1]: inactive
Potency [2]: inactive
Potency [3]: inactive
Potency [4]: inactive
Potency [5]: 1.54 µM (active)
Potency [6]: inactive
Potency [8]: inactive
Potency [7]: inactive

O=C(/C=C/c1ccccc1)OCCCc1ccccc1
Potency [1]: inactive
Potency [2]: inactive
Potency [3]: inactive
Potency [4]: inactive
Potency [5]: inactive
Potency [6]: inactive
Potency [8]: inactive
Potency [7]: inactive

CCCCC(CC)C(=O)OCCOCCOCCOCCOC(=O)C(CC)CCCC (stereo unspecified)
Potency [1]: inactive
Potency [2]: inactive
Potency [3]: inactive
Potency [4]: inactive
Potency [5]: inactive
Potency [6]: inactive
Potency [8]: inactive
Potency [7]: inactive

CCCCN(CCCC)C(=S)SSC(=S)N(CCCC)CCCC
Potency [1]: inactive
Potency [2]: inactive
Potency [3]: inactive
Potency [4]: inactive
Potency [5]: inactive
Potency [6]: inactive
Potency [7]: inactive

O=C(O)c1cccc(O)c1
Potency [1]: inactive
Potency [2]: inactive
Potency [3]: inactive
Potency [4]: inactive
Potency [5]: inactive
Potency [6]: inactive
Potency [7]: inactive

CC1=C(C=O)C(C)(C)CCC1
Potency [1]: inactive
Potency [2]: inactive
Potency [3]: inactive
Potency [4]: inactive
Potency [5]: inactive
Potency [6]: inactive
Potency [7]: inactive

COCC(O)CO (stereo unspecified)
Potency [1]: inactive
Potency [2]: inactive
Potency [3]: inactive
Potency [4]: inactive
Potency [5]: inactive
Potency [6]: inactive
Potency [8]: inactive
Potency [7]: inactive

C[Si](NC1CCCCC1)(NC1CCCCC1)NC1CCCCC1
Potency [1]: inactive
Potency [2]: inactive
Potency [3]: inactive
Potency [4]: inactive
Potency [5]: inactive
Potency [6]: inactive
Potency [8]: inactive
Potency [7]: inactive

CC(=O)Oc1ccc2c(c1)CC[C@@H]1[C@@H]2CC[C@]2(C)[C@@H](O)CC[C@@H]12
Potency [1]: inactive
Potency [2]: inactive
Potency [3]: inactive
outcome [9]: inactive
Potency [5]: inactive
Potency [6]: inactive
Potency [8]: inactive

CCOC(=O)OCC
Potency [1]: inactive
Potency [2]: inactive
Potency [3]: inactive
Potency [4]: inactive
Potency [5]: inactive
Potency [6]: inactive
Potency [8]: inactive
Potency [7]: inactive

Cc1ccc(S(=O)(=O)NC2CCCCC2)cc1
Potency [1]: inactive
Potency [2]: inactive
Potency [3]: inactive
Potency [4]: inactive
Potency [5]: inactive
Potency [6]: inactive
Potency [7]: inactive

Brc1cc(-c2ccc(Br)c(Br)c2Br)cc(Br)c1Br
Potency [1]: inactive
Potency [2]: inactive
Potency [3]: inactive
Potency [4]: inactive
Potency [5]: inactive
Potency [6]: inactive
Potency [7]: inactive

Cc1nc2ccccn2c(=O)c1CCN1CCC(C(=O)c2ccc(F)cc2)CC1
Potency [1]: inactive
Potency [2]: inactive
Potency [3]: inactive
outcome [9]: inactive
Potency [5]: inactive
Potency [6]: inactive
Potency [8]: inactive

Cc1ccc(/C=N/n2c(-c3ccccc3)csc2=S)cc1
Potency [1]: inactive
Potency [2]: inactive
Potency [3]: inactive
outcome [9]: inactive
Potency [5]: inactive
Potency [6]: inactive
Potency [8]: inactive
Potency [7]: inactive

CC(=O)N(c1onc(C)c1C)S(=O)(=O)c1ccc(N)cc1
Potency [1]: inactive
Potency [2]: inactive
Potency [3]: inactive
Potency [4]: inactive
Potency [5]: inactive
Potency [6]: inactive
Potency [8]: inactive
Potency [7]: inactive

C1COCO1
Potency [1]: inactive
Potency [2]: inactive
Potency [3]: inactive
Potency [4]: inactive
Potency [5]: inactive
Potency [6]: inactive
Potency [8]: inactive
Potency [7]: inactive

OC/C(Br)=C(\Br)CO
Potency [1]: inactive
Potency [2]: inactive
Potency [3]: inactive
Potency [4]: inactive
Potency [5]: inactive
Potency [6]: inactive
Potency [8]: inactive
Potency [7]: inactive

CC(COc1ccc(C(C)(C)C)cc1)OS(=O)OCCCl (stereo unspecified)
Potency [1]: inactive
Potency [2]: inactive
Potency [3]: inactive
Potency [4]: 1.38 µM (active)
Potency [5]: inactive
Potency [6]: inactive
Potency [7]: inactive

CCN(Cc1cccc(S(=O)(=O)O)c1)c1ccc(C(=C2C=CC(=[N+](CC)Cc3cccc(S(=O)(=O)[O-])c3)C=C2)c2ccccc2)cc1
Potency [1]: inactive
Potency [2]: inactive
Potency [3]: inactive
Potency [4]: inactive
Potency [5]: inactive
Potency [6]: inactive
Potency [7]: inactive

CCCCCCCCCCOS(=O)(=O)O
Potency [1]: inactive
Potency [2]: inactive
Potency [3]: inactive
Potency [4]: inactive
Potency [5]: inactive
Potency [6]: inactive
Potency [7]: inactive

COC(=O)Nc1nc2ccc(C(=O)c3cccs3)cc2[nH]1
Potency [1]: inactive
Potency [2]: inactive
Potency [3]: inactive
outcome [9]: inactive
Potency [5]: 11.9 µM (active)
Potency [6]: inactive
Potency [8]: inactive

CCOC(=N)CC(=O)OCC
Potency [1]: inactive
Potency [2]: inactive
Potency [3]: inactive
Potency [4]: inactive
Potency [5]: inactive
Potency [6]: inactive
Potency [8]: inactive
Potency [7]: inactive

Nc1ccc(S(=O)(=O)O)cc1
Potency [1]: inactive
Potency [2]: inactive
Potency [3]: inactive
Potency [4]: inactive
Potency [5]: inactive
Potency [6]: inactive
Potency [8]: inactive
Potency [7]: inactive

COC(=O)CC(=O)C(C)(C)C
Potency [1]: inactive
Potency [2]: inactive
Potency [3]: inactive
Potency [4]: inactive
Potency [5]: inactive
Potency [6]: inactive
Potency [8]: inactive
Potency [7]: inactive
